Measurements as given in paper PMC7862700, “An all-to-all approach to the identification of sequence-specific readers for epigenetic DNA modifications on cytosine”.

Assays:
Assay in all cases: DAPPL (digital affinity profiling via proximity ligation, sequencing); 10 mM Tris-HCl pH 7.5, 50 mM NaCl, 1 mM DTT, 4% glycerol, room temperature, 30 min; GST-TFs on glutathione beads, 16-mer random dsDNA library, 0.1% formaldehyde crosslink after washing; high values mean tight binding
FLI1 = target: T1, FLI1 (Homo sapiens, UniProt Q01543 1-452); conditions: protein: recombinant; tags: N-terminal GST; dsDNA, one strand shown
T1 sequence: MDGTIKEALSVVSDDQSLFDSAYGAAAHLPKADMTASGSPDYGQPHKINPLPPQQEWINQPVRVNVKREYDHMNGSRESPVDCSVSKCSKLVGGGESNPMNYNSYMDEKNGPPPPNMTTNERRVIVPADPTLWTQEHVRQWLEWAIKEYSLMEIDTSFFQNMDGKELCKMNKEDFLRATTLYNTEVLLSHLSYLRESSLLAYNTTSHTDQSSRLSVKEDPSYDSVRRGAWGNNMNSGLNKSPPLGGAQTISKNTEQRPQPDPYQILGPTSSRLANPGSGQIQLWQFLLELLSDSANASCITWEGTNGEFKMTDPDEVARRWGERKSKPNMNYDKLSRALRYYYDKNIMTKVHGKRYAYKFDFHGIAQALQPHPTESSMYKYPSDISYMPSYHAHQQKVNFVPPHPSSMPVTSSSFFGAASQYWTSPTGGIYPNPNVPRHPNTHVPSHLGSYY
In short: (§1)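 Sequencing on an Illumina NextSeq500 followed washing, crosslinking with 0.1% formaldehyde, proximity ligation (BsaI/T4 ligase, 1 h, 37 °C) and PCR amplification of pools that had been incubated for 30 min at room temperature with 200 nmole of a random double-stranded 16-mer DNA library in Tris/NaCl/DTT/glycerol buffer. Each pool held DNA-barcoded human transcription factors, expressed in yeast as GST fusions and captured on glutathione beads, plus a tag-only sample. Binding signal is a hexamer's read frequency for a factor divided by its frequency in the tag-only sample.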

ELK1 = target: T2, ELK1 (Homo sapiens, UniProt P19419 1-428); conditions: protein: recombinant; tags: N-terminal GST; dsDNA, one strand shown
T2 sequence: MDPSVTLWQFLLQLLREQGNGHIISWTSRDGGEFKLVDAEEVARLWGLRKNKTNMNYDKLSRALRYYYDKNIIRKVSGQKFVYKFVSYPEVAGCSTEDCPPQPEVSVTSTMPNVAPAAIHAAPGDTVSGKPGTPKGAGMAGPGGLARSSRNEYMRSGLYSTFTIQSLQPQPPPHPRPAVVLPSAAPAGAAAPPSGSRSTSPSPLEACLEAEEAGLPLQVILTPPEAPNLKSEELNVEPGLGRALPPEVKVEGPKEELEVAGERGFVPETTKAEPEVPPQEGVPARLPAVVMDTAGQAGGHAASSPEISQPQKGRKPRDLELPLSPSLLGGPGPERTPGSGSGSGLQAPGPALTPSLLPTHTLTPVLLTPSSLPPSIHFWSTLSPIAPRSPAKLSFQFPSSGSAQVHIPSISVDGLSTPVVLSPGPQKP
In short: as §1

GABPA = target: T3, GABPA (Homo sapiens, UniProt Q06546 1-454); conditions: protein: recombinant; tags: N-terminal GST; dsDNA, one strand shown
T3 sequence: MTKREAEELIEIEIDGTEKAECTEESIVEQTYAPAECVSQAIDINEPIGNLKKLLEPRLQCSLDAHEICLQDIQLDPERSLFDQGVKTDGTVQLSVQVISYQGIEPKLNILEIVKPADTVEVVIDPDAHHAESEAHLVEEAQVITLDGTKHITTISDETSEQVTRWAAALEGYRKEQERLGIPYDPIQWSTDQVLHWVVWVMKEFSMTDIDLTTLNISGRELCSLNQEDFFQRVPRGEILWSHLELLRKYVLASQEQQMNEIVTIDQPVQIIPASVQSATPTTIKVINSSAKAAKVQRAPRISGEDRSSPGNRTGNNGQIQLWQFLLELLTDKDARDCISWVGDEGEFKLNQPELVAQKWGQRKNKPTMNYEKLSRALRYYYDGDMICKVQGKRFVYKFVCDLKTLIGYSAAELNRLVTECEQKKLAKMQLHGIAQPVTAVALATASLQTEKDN
In short: as §1

ERG = target: T4, ERG (Homo sapiens, UniProt P11308 1-479); conditions: protein: recombinant; tags: N-terminal GST; dsDNA, one strand shown
T4 sequence: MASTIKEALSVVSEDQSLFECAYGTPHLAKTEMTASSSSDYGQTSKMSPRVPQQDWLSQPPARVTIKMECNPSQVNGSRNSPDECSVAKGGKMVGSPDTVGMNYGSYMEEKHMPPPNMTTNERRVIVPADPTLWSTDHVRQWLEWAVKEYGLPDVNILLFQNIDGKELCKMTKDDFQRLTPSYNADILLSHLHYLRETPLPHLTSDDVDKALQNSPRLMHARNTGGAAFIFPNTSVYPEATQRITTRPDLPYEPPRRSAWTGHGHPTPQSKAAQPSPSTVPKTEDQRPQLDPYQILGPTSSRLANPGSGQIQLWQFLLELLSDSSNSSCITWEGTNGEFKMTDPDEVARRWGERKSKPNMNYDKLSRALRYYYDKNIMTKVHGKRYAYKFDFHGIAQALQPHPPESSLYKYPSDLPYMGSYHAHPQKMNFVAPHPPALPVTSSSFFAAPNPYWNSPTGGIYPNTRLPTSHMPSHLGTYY
In short: as §1

ELF1 = ELF1 (Homo sapiens, UniProt P32519 1-619); conditions: protein: recombinant; tags: N-terminal GST; dsDNA, one strand shown
ELF1, sequence (P32519 whole entry): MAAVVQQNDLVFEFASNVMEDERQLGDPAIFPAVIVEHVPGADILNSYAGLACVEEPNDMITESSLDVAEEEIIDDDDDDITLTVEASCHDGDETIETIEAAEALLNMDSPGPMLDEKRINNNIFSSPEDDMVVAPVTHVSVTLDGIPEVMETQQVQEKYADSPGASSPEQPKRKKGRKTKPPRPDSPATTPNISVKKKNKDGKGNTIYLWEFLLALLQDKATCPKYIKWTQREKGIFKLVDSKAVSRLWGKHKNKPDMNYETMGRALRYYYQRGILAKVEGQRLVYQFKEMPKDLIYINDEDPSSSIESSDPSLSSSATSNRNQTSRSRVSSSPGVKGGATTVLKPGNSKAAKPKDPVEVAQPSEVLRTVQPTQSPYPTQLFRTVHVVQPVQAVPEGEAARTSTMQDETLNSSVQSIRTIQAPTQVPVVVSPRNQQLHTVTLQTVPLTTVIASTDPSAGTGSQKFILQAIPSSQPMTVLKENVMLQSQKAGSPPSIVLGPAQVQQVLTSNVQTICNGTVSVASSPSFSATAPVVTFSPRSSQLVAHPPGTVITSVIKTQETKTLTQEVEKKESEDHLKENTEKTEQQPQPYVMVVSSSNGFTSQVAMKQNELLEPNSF
In short: as §1

EHF = target: T5, EHF (Homo sapiens, UniProt Q9NZC4 1-300); conditions: protein: recombinant; tags: N-terminal GST; dsDNA, one strand shown
T5 sequence: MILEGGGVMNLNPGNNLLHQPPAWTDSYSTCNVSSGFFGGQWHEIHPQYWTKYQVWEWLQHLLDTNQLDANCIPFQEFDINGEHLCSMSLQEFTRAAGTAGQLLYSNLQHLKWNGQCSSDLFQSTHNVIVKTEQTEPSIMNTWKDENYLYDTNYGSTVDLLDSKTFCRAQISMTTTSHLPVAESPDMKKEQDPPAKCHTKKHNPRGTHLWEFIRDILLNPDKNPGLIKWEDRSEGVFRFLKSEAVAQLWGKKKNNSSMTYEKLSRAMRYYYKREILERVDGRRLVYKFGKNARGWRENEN
In short: as §1

SPI1 = SPI1 (Homo sapiens, UniProt P17947 1-270); conditions: protein: recombinant; tags: N-terminal GST; dsDNA, one strand shown
In short: as §1

SPIB = SPIB (Homo sapiens, UniProt Q01892 1-262); conditions: protein: recombinant; tags: N-terminal GST; dsDNA, one strand shown
SPIB, sequence (Q01892 whole entry): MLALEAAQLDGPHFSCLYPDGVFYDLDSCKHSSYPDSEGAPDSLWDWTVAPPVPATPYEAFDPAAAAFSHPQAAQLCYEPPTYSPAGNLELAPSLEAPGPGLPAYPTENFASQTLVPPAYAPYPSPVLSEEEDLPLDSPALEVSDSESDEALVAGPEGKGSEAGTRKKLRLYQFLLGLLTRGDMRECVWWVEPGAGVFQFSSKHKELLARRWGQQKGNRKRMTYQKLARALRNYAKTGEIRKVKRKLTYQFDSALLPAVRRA
In short: as §1

ELK3 = target: T6, ELK3 (Homo sapiens, UniProt P41970 1-407); conditions: protein: recombinant; tags: N-terminal GST; dsDNA, one strand shown
T6 sequence: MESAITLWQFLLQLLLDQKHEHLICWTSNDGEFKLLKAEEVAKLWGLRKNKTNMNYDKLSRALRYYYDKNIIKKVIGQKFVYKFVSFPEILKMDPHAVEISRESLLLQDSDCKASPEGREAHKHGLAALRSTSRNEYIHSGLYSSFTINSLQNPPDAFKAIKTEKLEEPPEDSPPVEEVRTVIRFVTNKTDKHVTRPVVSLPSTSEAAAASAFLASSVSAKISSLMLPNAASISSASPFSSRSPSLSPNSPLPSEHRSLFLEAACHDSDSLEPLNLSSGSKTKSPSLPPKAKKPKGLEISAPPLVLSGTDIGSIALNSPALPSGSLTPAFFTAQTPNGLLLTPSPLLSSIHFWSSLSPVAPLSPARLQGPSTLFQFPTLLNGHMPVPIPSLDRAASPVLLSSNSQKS
In short: as §1

FEV = target: T7, FEV (Homo sapiens, UniProt Q99581 1-238); conditions: protein: recombinant; tags: N-terminal GST; dsDNA, one strand shown
T7 sequence: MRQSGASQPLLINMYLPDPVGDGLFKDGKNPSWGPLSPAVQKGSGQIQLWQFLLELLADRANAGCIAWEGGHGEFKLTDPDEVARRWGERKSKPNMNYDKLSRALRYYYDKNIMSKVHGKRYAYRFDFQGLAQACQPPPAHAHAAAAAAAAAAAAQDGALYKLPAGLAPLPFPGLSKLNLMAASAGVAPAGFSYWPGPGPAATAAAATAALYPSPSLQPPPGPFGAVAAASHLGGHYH
In short: as §1

ETV5 = ETV5 (Homo sapiens, UniProt P41161 1-510); conditions: protein: recombinant; tags: N-terminal GST; dsDNA, one strand shown
ETV5, sequence (P41161 whole entry): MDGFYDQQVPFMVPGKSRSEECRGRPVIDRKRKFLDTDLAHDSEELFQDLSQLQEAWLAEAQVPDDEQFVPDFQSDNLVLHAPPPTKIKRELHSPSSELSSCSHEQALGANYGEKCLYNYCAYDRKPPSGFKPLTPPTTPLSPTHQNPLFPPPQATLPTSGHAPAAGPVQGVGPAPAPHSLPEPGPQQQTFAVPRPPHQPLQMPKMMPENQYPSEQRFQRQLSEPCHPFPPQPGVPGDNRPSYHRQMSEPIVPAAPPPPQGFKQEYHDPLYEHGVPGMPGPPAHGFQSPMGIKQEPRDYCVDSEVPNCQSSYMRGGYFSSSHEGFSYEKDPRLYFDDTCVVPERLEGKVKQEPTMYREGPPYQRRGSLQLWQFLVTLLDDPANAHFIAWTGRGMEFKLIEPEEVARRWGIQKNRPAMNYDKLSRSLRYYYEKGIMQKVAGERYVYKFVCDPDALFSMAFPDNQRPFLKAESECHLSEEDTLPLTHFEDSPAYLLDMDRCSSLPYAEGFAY
In short: as §1

HSF1 = HSF1 (Homo sapiens, UniProt Q00613 1-529); conditions: protein: recombinant; tags: N-terminal GST; chain copies: 3; dsDNA, one strand shown
HSF1, sequence (Q00613 whole entry): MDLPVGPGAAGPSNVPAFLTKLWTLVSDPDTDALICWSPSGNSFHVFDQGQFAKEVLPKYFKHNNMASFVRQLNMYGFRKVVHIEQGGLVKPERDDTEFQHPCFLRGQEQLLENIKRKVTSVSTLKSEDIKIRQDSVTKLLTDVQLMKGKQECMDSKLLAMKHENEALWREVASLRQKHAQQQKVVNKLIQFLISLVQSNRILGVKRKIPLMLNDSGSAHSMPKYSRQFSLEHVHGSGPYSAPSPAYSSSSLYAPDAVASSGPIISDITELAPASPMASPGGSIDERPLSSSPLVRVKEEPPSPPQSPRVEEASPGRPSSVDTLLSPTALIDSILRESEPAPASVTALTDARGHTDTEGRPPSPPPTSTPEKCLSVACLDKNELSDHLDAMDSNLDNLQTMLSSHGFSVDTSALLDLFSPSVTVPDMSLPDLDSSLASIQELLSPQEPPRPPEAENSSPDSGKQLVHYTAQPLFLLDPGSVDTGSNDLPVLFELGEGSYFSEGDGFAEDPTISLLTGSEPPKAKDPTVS
In short: as §1

SPIC = target: T8, SPIC (Homo sapiens, UniProt Q8N5J4 1-248); conditions: protein: recombinant; tags: N-terminal GST; dsDNA, one strand shown
T8 sequence: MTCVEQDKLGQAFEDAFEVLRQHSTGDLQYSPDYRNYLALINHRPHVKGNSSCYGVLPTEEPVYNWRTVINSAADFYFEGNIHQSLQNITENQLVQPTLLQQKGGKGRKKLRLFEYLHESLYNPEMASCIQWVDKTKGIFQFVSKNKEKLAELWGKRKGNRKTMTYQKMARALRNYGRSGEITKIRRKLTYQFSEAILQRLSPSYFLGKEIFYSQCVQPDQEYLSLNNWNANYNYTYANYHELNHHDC
In short: as §1

ELF4 = ELF4 (Homo sapiens, UniProt Q99607 1-663); conditions: protein: recombinant; tags: N-terminal GST; dsDNA, one strand shown
ELF4, sequence (Q99607 whole entry): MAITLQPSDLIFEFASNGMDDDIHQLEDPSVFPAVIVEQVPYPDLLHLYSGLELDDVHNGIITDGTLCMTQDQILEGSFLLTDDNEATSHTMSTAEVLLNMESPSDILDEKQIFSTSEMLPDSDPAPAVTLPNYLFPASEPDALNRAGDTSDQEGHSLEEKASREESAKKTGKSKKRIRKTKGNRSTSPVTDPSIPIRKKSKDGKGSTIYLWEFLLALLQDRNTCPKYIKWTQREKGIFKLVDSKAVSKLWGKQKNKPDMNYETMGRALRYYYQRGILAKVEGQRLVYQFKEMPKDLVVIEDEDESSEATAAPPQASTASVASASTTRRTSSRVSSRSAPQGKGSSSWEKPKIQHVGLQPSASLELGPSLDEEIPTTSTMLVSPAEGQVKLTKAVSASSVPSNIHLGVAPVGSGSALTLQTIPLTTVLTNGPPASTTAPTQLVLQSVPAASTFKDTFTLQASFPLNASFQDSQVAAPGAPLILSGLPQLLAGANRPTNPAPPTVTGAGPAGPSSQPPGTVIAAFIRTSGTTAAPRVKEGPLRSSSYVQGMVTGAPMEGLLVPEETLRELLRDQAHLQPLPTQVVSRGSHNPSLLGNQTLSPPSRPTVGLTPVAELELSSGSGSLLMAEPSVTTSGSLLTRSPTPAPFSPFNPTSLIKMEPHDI
In short: as §1

ELK4 = target: T9, ELK4 (Homo sapiens, UniProt P28324-2 1-405); conditions: protein: recombinant; tags: N-terminal GST; dsDNA, one strand shown
T9 sequence: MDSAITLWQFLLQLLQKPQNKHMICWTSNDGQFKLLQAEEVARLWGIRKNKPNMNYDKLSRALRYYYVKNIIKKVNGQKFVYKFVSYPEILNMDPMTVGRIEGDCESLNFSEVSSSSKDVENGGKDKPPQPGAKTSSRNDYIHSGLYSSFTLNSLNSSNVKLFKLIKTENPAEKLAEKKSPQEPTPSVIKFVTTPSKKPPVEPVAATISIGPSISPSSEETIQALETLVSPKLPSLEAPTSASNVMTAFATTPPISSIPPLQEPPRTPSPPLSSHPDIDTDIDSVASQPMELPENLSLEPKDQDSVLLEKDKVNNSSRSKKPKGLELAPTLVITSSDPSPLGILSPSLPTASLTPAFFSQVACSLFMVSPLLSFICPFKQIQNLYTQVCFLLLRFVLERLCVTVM
In short: as §1

ETV2 = target: T10, ETV2 (Homo sapiens, UniProt O00321 1-342); conditions: protein: recombinant; tags: N-terminal GST; dsDNA, one strand shown
T10 sequence: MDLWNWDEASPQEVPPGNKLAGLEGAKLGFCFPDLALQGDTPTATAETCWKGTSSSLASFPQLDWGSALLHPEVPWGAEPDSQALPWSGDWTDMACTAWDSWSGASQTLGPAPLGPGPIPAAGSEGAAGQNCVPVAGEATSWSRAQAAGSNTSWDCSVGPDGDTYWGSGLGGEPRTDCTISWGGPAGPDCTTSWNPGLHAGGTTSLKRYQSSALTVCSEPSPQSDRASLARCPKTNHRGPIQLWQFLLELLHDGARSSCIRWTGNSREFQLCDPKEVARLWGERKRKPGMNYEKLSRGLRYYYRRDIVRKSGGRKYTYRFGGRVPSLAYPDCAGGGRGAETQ
In short: as §1

ELF3 = target: T11, ELF3 (Homo sapiens, UniProt P78545 1-371); conditions: protein: recombinant; tags: N-terminal GST; dsDNA, one strand shown
T11 sequence: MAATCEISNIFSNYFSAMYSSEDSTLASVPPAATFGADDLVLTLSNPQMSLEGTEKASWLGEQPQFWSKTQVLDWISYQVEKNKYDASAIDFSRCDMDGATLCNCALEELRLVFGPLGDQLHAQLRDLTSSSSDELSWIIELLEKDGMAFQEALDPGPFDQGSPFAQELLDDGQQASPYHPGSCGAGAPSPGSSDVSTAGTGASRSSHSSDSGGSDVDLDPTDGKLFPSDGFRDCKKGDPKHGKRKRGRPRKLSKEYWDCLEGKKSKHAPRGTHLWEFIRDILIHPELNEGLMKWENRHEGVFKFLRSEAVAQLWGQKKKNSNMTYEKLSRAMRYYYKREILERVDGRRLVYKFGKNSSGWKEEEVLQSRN
In short: as §1

CRX = CRX (Homo sapiens, UniProt O43186 1-299); conditions: protein: recombinant; tags: N-terminal GST; dsDNA, one strand shown
CRX, sequence (O43186 whole entry): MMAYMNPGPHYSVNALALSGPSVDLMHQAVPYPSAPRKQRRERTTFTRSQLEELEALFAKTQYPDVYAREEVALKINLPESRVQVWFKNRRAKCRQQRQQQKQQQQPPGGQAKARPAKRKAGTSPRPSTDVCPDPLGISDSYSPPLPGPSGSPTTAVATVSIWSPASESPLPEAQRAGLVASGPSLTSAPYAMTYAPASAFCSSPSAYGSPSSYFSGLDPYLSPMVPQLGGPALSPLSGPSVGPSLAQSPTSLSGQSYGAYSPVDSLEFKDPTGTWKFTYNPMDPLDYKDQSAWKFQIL
In short: as §1

ETV1 = ETV1 (Homo sapiens, UniProt P50549 1-477); conditions: protein: recombinant; tags: N-terminal GST; dsDNA, one strand shown
ETV1, sequence (P50549 whole entry): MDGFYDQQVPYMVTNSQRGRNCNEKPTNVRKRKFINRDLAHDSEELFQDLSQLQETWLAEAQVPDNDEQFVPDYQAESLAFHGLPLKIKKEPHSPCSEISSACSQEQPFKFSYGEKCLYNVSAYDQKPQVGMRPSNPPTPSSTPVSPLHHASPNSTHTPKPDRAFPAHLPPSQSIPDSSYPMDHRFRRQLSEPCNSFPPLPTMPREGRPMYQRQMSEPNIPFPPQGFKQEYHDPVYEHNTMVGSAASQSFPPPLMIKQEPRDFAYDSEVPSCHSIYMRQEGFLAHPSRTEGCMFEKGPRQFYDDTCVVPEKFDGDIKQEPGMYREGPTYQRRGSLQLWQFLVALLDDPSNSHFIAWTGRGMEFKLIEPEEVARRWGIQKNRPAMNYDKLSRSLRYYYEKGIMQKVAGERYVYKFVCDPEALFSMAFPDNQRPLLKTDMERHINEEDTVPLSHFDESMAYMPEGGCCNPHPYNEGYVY
In short: as §1

## TCTAGC
FLI1
  binding signal: 1.31 fold enrichment (6-mer frequency, TF over GST control)
ELK1
  binding signal: 1.34 fold enrichment (6-mer frequency, TF over GST control)
GABPA
  binding signal: 1.24 fold enrichment (6-mer frequency, TF over GST control)
ERG
  binding signal: 1.32 fold enrichment (6-mer frequency, TF over GST control)
ELF1
  binding signal: 1.35 fold enrichment (6-mer frequency, TF over GST control)
EHF
  binding signal: 1.38 fold enrichment (6-mer frequency, TF over GST control)
SPI1
  binding signal: 1.21 fold enrichment (6-mer frequency, TF over GST control)
SPIB
  binding signal: 1.19 fold enrichment (6-mer frequency, TF over GST control)
ELK3
  binding signal: 1.44 fold enrichment (6-mer frequency, TF over GST control)
FEV
  binding signal: 1.25 fold enrichment (6-mer frequency, TF over GST control)
ETV5
  binding signal: 1.27 fold enrichment (6-mer frequency, TF over GST control)
HSF1
  binding signal: 2.63 fold enrichment (6-mer frequency, TF over GST control)
SPIC
  binding signal: 1.16 fold enrichment (6-mer frequency, TF over GST control)
ELF4
  binding signal: 1.26 fold enrichment (6-mer frequency, TF over GST control)
ELK4
  binding signal: 1.39 fold enrichment (6-mer frequency, TF over GST control)
ETV2
  binding signal: 1.19 fold enrichment (6-mer frequency, TF over GST control)
ELF3
  binding signal: 1.32 fold enrichment (6-mer frequency, TF over GST control)
CRX
  binding signal: 1.7 fold enrichment (6-mer frequency, TF over GST control)
ETV1
  binding signal: 1.21 fold enrichment (6-mer frequency, TF over GST control)
